From PubChem BioAssay
TRAIL sens C8 = caspase-8 TRAIL sensitization; actives 1% (n = 360,000); inhibition (viability loss, TRAIL sensitization), % at 10 µM; AID 624354; NB7+C8 cells + TRAIL, ATPlite viability luminescence;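 active = compounds causing at least 50% loss of cell viability in the single-dose screen, relative to plate controls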
PPC-1+TRAIL kill = PPC-1 cancer cell killing with TRAIL present | PPC-1 cells + TRAIL, ATPLite viability luminescence | cell killing (% activity), % at 4 µM or 5 µM | actives 0.41% (n = 220,000) | AID 1443;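 active = cell killing above 50% in the first pass at 4 µM, then a duplicate retest at 5 µM averaging 50% or more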
STAT3 inh = reduces IL-6 driven STAT3 reporter signal; U3A cells, IL-6 STAT3-luciferase reporter, luminescence; host cell line lacks STAT1; inhibition, % at 5.5 µM; actives 0.89% (n = 190,000); AID 862;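 active = inhibition above the mean inhibition across all screened compounds plus 3 SD, cut at about 44% in these data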
STAT1 inh-1 = inhibitors of IFN-gamma induced STAT1 signaling; NIH 3T3 STAT1-luciferase reporter, luminescence; inhibition, % at 5.5 µM; actives 0.35% (n = 200,000); AID 920;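 active = inhibition above a set limit, the mean inhibition across all tested compounds plus 3 SD, cut at about 34% in these data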
HSP90 refold inh = inhibitors of HSP90 luciferase refolding in rabbit reticulocyte lysate. luciferase refolding luminescence, 3 h. inhibition, % at 5.6 µM. actives 0.91% (n = 290,000). AID 1789;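 active = inhibition above the screen-wide mean plus 3 SD, computed separately per campaign, cut at about 16% in these data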;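 also: inhibitors lower the luminescence because luciferase stays unfolded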
HSF1 inhib = HSF1 inhibition; NIH3T3-HGL HSE-luciferase, MG132-induced, luminescence 8 h; hits give low values; activity change, negative = inhibition, % at 7.5 µM (by protocol); actives 0.77% (n = 300,000);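 active = more than half of replicate wells show activity change below -50%, luminescence cut by over half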;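 also: luciferase reports HSF-1 transcriptional activity via heat shock element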
STAT1 inh-2 = confirmation of STAT1 signaling inhibitors. shares compounds with STAT1 inh-1. NIH 3T3 STAT1-luciferase reporter, IFN-gamma, luminescence. inhibition, % at 5.5 µM. actives 55% (n = 200);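 active = triplicate mean inhibition exceeding the hit cutoff computed for the primary STAT1 screen, cut at about 35% in these data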
NFkB inh STAT1ct = NF-kappaB inhibition in STAT1 inhibitor counter-screen; shares compounds with STAT1 inh-1; HEK293T NF-kB luciferase reporter, TNF-alpha induced, luminescence; inhibition, % at 5.7 µM; actives 30% (n = 200);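 active = inhibition above the mean of solvent-only control wells plus 3 SD of those wells, cut at about 15% in these data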
STAT3 inh STAT1c = counter-screen for STAT1 inhibitors: STAT3 inhibition; shares compounds with STAT1 inh-1; AID 1310; U3A cells, IL-6 STAT3 luciferase reporter, luminescence; cells lacking STAT1; inhibition, % at 5.7 µM; actives 20% (n = 200);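 active = inhibition above the mean of solvent-only control wells plus 3 SD, set per campaign, cut at about 25% in these data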
Each line names hits and unclear results; the compound was inactive in the other large screens (follow-up assays come after a bar, where shown). Sampled rows, rich in hits. Any-hit rate of the full collection: about 2.4%.

CCOC(=O)C1CCN(C(=O)Nc2ccc(OC)c(OC)c2)CC1	none (no result: HSF1 inhib)
COc1cccc(-n2nnnc2S(C)(=O)=O)c1	STAT1 inh-1 35 | STAT1 inh-2 44 | NFkB inh STAT1ct inactive | STAT3 inh STAT1c inactive
CC(C)COc1ccc(C/C(N)=N/n2cnnc2)cc1	STAT1 inh-1 35 | STAT1 inh-2 inactive | NFkB inh STAT1ct inactive | STAT3 inh STAT1c 39
Cc1cc(C(=O)N2CCCC(C)(C(=O)NS(=O)(=O)C3CC3)C2)nn1C(C)(C)C (stereo not given)	none (no result: PPC-1+TRAIL kill, STAT3 inh, STAT1 inh-1, HSP90 refold inh, HSF1 inhib)
CC(C)C(=O)N1CCCC1(C)C(=O)N(C)Cc1cccc2ccccc12 (stereo not given)	none (no result: PPC-1+TRAIL kill, STAT3 inh, STAT1 inh-1, HSP90 refold inh, HSF1 inhib)
Cc1ccc(-c2csc(NC(=O)c3cccc(S(=O)(=O)N4CCN(C)CC4)c3)n2)cc1	none
CCOC(=O)N1CCN(C(=S)NC(=O)c2cc(Br)ccc2Cl)CC1	STAT1 inh-1 44 | STAT1 inh-2 inactive | NFkB inh STAT1ct inactive | STAT3 inh STAT1c inactive
CC(=O)Nc1ccc(NC2=C(Cl)C(=O)c3ccccc3C2=O)cc1	none (no result: TRAIL sens C8)
COc1cccc(C2c3[nH]c4ccccc4c3CCN2Cc2cnc(C)s2)c1OC (stereo not given)	STAT1 inh-1 60 | STAT1 inh-2 inactive | NFkB inh STAT1ct inactive | STAT3 inh STAT1c inactive
O=C(Cn1nnc(-c2ccccc2)n1)N/N=C/c1cc([N+](=O)[O-])ccc1O	none
COc1cc(C=c2c3ccccc3n3c2cc(-c2ccccc2)[n+]3C)cc(OC)c1OC	none (no result: PPC-1+TRAIL kill, STAT3 inh, STAT1 inh-1, HSP90 refold inh, HSF1 inhib)
Cc1ccc(NC(=O)CSc2nc3cc(C(=O)NCC4CCCO4)ccc3c(=O)n2CC2CCCO2)cc1 (stereo not given)	none (no result: PPC-1+TRAIL kill, STAT3 inh, STAT1 inh-1, HSP90 refold inh, HSF1 inhib)
Cc1c(C(=O)Nc2cccc(Cl)c2)c2ccccn2c1CCc1ccncc1	STAT1 inh-1 35 | STAT1 inh-2 inactive | NFkB inh STAT1ct inactive | STAT3 inh STAT1c inactive
CS(=O)(=O)c1nc(-c2ccccc2)cc(C(F)(F)F)n1	TRAIL sens C8 59, STAT1 inh-1 36, HSF1 inhib -98 | STAT1 inh-2 47 | NFkB inh STAT1ct inactive | STAT3 inh STAT1c inactive
COc1cccc(C2=Cc3ccc(F)cc3C(CC(C)=O)N2c2ccc(C#CC3(O)CCCCC3)cc2)c1 (stereo not given)	none (no result: PPC-1+TRAIL kill, STAT3 inh, STAT1 inh-1, HSP90 refold inh, HSF1 inhib)
COCCNC(=O)C1(C)CCN(C(=O)c2cc(C)nn2C(C)(C)C)C1 (stereo not given)	none (no result: PPC-1+TRAIL kill, STAT3 inh, STAT1 inh-1, HSP90 refold inh, HSF1 inhib)
O=C1c2ccccc2C(=O)C2OC12 (stereo not given)	none (no result: TRAIL sens C8, PPC-1+TRAIL kill, STAT3 inh, STAT1 inh-1)
O=c1cc(CSc2nc3ccccc3c(=O)[nH]2)c2ccc(O)cc2o1	STAT1 inh-1 69 | STAT1 inh-2 52 | NFkB inh STAT1ct inactive | STAT3 inh STAT1c inactive
CCOC(=O)C(=CNc1cc(C)nn1-c1ccc(C)cc1)C(=O)OCC	STAT1 inh-1 69 | STAT1 inh-2 60 | NFkB inh STAT1ct 40 | STAT3 inh STAT1c inactive
Cc1ccc(NC(=O)CCC(=O)c2cccs2)nc1	none (no result: PPC-1+TRAIL kill, STAT3 inh, STAT1 inh-1, HSP90 refold inh)
COc1ccccc1C1c2[nH]c3ccccc3c2CCN1Cc1cnc(C)s1 (stereo not given)	STAT1 inh-1 54 | STAT1 inh-2 inactive | NFkB inh STAT1ct inactive | STAT3 inh STAT1c inactive
CCn1c(=O)c2cc(C(=O)N3CCCC3)sc2c2ccccc21	STAT1 inh-1 56 (no result: TRAIL sens C8, STAT3 inh) | STAT1 inh-2 47 | NFkB inh STAT1ct inactive | STAT3 inh STAT1c inactive
O=C(CSc1nnc(NC(=O)Cc2ccccc2)s1)NCC1CCCO1 (stereo not given)	none
CCOC(=O)C(=CNc1cc(C)ccc1C)C(=O)OCC	STAT1 inh-1 37 | STAT1 inh-2 inactive | NFkB inh STAT1ct inactive | STAT3 inh STAT1c inactive
CCOC(=O)C(=CNc1cc(C)nn1C(C)(C)C)C(=O)OCC	none
Cc1cccc(/C=C(\c2nc3ccccc3[nH]2)S(=O)(=O)c2ccccc2)c1	STAT1 inh-1 38 | STAT1 inh-2 47 | NFkB inh STAT1ct inactive | STAT3 inh STAT1c inactive
NS(=O)(=O)c1ccc(CCNC(=O)c2ccc(C#CC3(O)CCCCC3)cc2)cc1	STAT1 inh-1 52, HSF1 inhib -54 | STAT1 inh-2 inactive | NFkB inh STAT1ct inactive | STAT3 inh STAT1c inactive
